Reference: the supplement of paper PMC12282887
± gives the standard deviation of the averaged measurements.

Tested on: E. coli BW25113 marRABp lux reporter
Assay: promoter activity interaction Z-score (Lux/OD deviation from empty-vector control); higher = stronger promoter induction by the compound
Description: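 E. coli BW25113 (wild type or ΔmarA/ΔsoxS/Δrob) carrying pTU175 luxCDABE promoter reporters was grown in LB in 384-well plates at 37°C with each of 94 compounds at 4 two-fold concentrations, in biological duplicates. Luminescence and OD600 were read every 30 min for 12 h and integrated as AUC over 8 h (0-8 h WT, 1-9 h mutants). Lux AUC was divided by OD AUC; the interaction score is the residual of a Huber robust fit of each promoter against the empty-vector control, then Z-transformed per promoter.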

Oc1cc(O)c2c(c1)O[C@@H](c1ccc(O)c(O)c1)[C@H](O)C2 [Catechin]
promoter activity interaction Z-score (18.1 µg/ml, genetic background: wild type): 0.176 ± 0.43
promoter activity interaction Z-score (18.1 µg/ml, genetic background: ΔmarA): -0.0258 ± 0.23
promoter activity interaction Z-score (18.1 µg/ml, genetic background: Δrob): 0.052 ± 0.11
promoter activity interaction Z-score (18.1 µg/ml, genetic background: ΔsoxS): -0.135 ± 0.017
promoter activity interaction Z-score (36.3 µg/ml, genetic background: wild type): -0.308 ± 0.32
promoter activity interaction Z-score (36.3 µg/ml, genetic background: ΔmarA): -0.311 ± 0.035
promoter activity interaction Z-score (36.3 µg/ml, genetic background: Δrob): -0.0876 ± 0.28
promoter activity interaction Z-score (36.3 µg/ml, genetic background: ΔsoxS): -0.0441 ± 0.25
promoter activity interaction Z-score (72.6 µg/ml, genetic background: wild type): 0.00953 ± 0.33
promoter activity interaction Z-score (72.6 µg/ml, genetic background: ΔmarA): -0.104 ± 0.28
promoter activity interaction Z-score (72.6 µg/ml, genetic background: Δrob): -0.105 ± 0.045
promoter activity interaction Z-score (72.6 µg/ml, genetic background: ΔsoxS): -0.241 ± 0.033
promoter activity interaction Z-score (145.1 µg/ml, genetic background: wild type): -0.286 ± 0.36
promoter activity interaction Z-score (145.1 µg/ml, genetic background: ΔmarA): -0.359 ± 0.22
promoter activity interaction Z-score (145.1 µg/ml, genetic background: Δrob): -0.128 ± 0.36
promoter activity interaction Z-score (145.1 µg/ml, genetic background: ΔsoxS): -0.183 ± 0.067

Nc1ccc(C(=O)O)c(O)c1 [4-Aminosalicylic acid]
promoter activity interaction Z-score (19.1 µg/ml, genetic background: wild type): 0.109 ± 0.4
promoter activity interaction Z-score (19.1 µg/ml, genetic background: ΔmarA): 0.307 ± 0.0067
promoter activity interaction Z-score (19.1 µg/ml, genetic background: Δrob): 0.19 ± 0.12
promoter activity interaction Z-score (19.1 µg/ml, genetic background: ΔsoxS): 0.147 ± 0.18
promoter activity interaction Z-score (38.3 µg/ml, genetic background: wild type): 0.0516 ± 0.015
promoter activity interaction Z-score (38.3 µg/ml, genetic background: ΔmarA): 0.172 ± 0.09
promoter activity interaction Z-score (38.3 µg/ml, genetic background: Δrob): 0.493 ± 0.39
promoter activity interaction Z-score (38.3 µg/ml, genetic background: ΔsoxS): 0.161 ± 0.086
promoter activity interaction Z-score (76.6 µg/ml, genetic background: wild type): -0.0573 ± 0.025
promoter activity interaction Z-score (76.6 µg/ml, genetic background: ΔmarA): -0.242 ± 0.12
promoter activity interaction Z-score (76.6 µg/ml, genetic background: Δrob): 0.384 ± 0.31
promoter activity interaction Z-score (76.6 µg/ml, genetic background: ΔsoxS): -0.0494 ± 0.21
promoter activity interaction Z-score (153.1 µg/ml, genetic background: wild type): 0.642 ± 0.055
promoter activity interaction Z-score (153.1 µg/ml, genetic background: ΔmarA): 0.698 ± 0.021
promoter activity interaction Z-score (153.1 µg/ml, genetic background: Δrob): 0.956 ± 0.3
promoter activity interaction Z-score (153.1 µg/ml, genetic background: ΔsoxS): 0.968 ± 0.13

CC(=O)[C@H]1CC[C@H]2[C@@H]3CCC4=CC(=O)CC[C@]4(C)[C@H]3CC[C@]12C [Progesterone]
promoter activity interaction Z-score (19.7 µg/ml, genetic background: wild type): -0.0683 ± 0.075
promoter activity interaction Z-score (19.7 µg/ml, genetic background: ΔmarA): 0.0187 ± 0.17
promoter activity interaction Z-score (19.7 µg/ml, genetic background: Δrob): -0.191 ± 0.093
promoter activity interaction Z-score (19.7 µg/ml, genetic background: ΔsoxS): 0.0521 ± 0.092
promoter activity interaction Z-score (39.3 µg/ml, genetic background: wild type): -0.275 ± 0.28
promoter activity interaction Z-score (39.3 µg/ml, genetic background: ΔmarA): -0.0815 ± 0.0053
promoter activity interaction Z-score (39.3 µg/ml, genetic background: Δrob): -0.249 ± 0.035
promoter activity interaction Z-score (39.3 µg/ml, genetic background: ΔsoxS): -0.155 ± 0.11
promoter activity interaction Z-score (78.6 µg/ml, genetic background: wild type): -0.102 ± 0.22
promoter activity interaction Z-score (78.6 µg/ml, genetic background: ΔmarA): -0.0516 ± 0.038
promoter activity interaction Z-score (78.6 µg/ml, genetic background: Δrob): -0.252 ± 0.24
promoter activity interaction Z-score (78.6 µg/ml, genetic background: ΔsoxS): -0.3 ± 0.093
promoter activity interaction Z-score (157.2 µg/ml, genetic background: wild type): -0.0485 ± 0.46
promoter activity interaction Z-score (157.2 µg/ml, genetic background: ΔmarA): 0.0739 ± 0.13
promoter activity interaction Z-score (157.2 µg/ml, genetic background: Δrob): -0.505 ± 0.15
promoter activity interaction Z-score (157.2 µg/ml, genetic background: ΔsoxS): -0.178 ± 0.15
